ER stress death: protection against thapsigargin ER stress killing – CSM14.1 cells, ATP luminescence, primary screen; 0.33% of 48,000 active; CSM14.1 thapsigargin ER stress survival; relative survival (cellular ATP), % at 15 µg/mL (by protocol);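 active means survival measured by cellular ATP above 50% at 15 µg/ml in the first screen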;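 further: cell death triggered by about 15 µM thapsigargin; ATP read 24 h after thapsigargin was added; plate controls were thapsigargin with DMSO for no effect and DMSO without thapsigargin for full effect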
The depositor's hits bear a star. The full list was thinned out, with hits kept by preference.

SMILES | ER stress death
CCOc1cccc(=[O+]CC)c2c(C)oc(C)c12 | 5
CC(=O)N(C(C)=O)c1nc(-c2ccccc2)c(-c2ccccc2)n1/N=C/c1ccccc1 | 6
O=C(CCNC(=O)/C(=C\c1ccccc1)NC(=O)c1ccco1)OCc1ccccc1 | 8
Cn1cc(/C=C/c2nc3ccccc3c(=O)n2-c2ccc([N+](=O)[O-])cc2)c2ccccc21 | 6
O=C(c1ccncc1)N1CCN(Cc2cccc(Oc3ccccc3)c2)CC1 | -2
CC(=O)c1cccc(N2C(=O)C3C4C=CC(C4=C(C)C)C3C2=O)c1 (stereo not given) | 1
COc1ccc(CCNC(=O)/C(=C/c2ccc(Cl)cc2)NC(=O)c2ccc(C)cc2)cc1OC | 0
COc1ccc(C2CC(=O)C3=C(C2)Nc2ccccc2NC3c2ccc(OC)c(Br)c2)cc1 (stereo not given) | 96*
COc1nccc(Nc2ccccc2)c1C#N | 2
Cc1ccc(-c2nnc(-c3ccncc3)o2)cc1 | -4
Cc1ccc(S(=O)(=O)N2CCN(C3CCCCCC3)CC2)cc1 | -3
Cc1ccnc(NC(=O)C(c2ccccc2)c2ccccc2)c1 | 86*
COc1cc(OC)cc(C(=O)N2CCN(Cc3ccccn3)CC2)c1 | 0
COc1ccc(C(=O)N2CCN(Cc3cccc(Oc4ccccc4)c3)CC2)cc1OC | 53*
CC1CC(Nc2ccccc2)c2ccccc2N1C(=O)/C=C/c1ccco1 (stereo not given) | 51*
Cc1ccc2c(c1)NC(c1ccc(F)cc1)C1=C(CC(c3ccccc3)CC1=O)N2 (stereo not given) | 1
